# Assay outcomes: PubChem, National Center for Advancing Translational Sciences (NCATS)
# In the library only some 6.7% were active in any assay of this set; here they are far more common.
# KB-3-1 cytotox: KB-3-1 parental cell cytotoxicity; 400,000 compounds, 1.4% hits; KB-3-1 viability, CellTiter-Glo ATP luminescence, 72 h; Potency, µM (doses to about 46.1 µM), usual class: cytotoxic; further: on the % scale 0 is the no-effect control and ±100 the full control effect; nearly all actives have a fitted effect of over 60% in size
#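 Cytotoxicity measured as CellTiter-Glo luminescence after 72 h at 37 C. Compound titrations were pinned onto drug-naive KB-3-1 parental adenocarcinoma cells grown in DMEM with 10% FBS, and normalized data fitted to concentration-response curves.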
# SW480 rereplic: DNA re-replication induction in SW480 cells. Potency, µM (series often up to 46.1 µM), inactives show top-dose re-replication activation, hits mostly activators. 340,000 compounds, 1.8% hits. SW480 DNA re-replication, Hoechst DNA content imaging, 48 h. AID 624297; further: % of control where 0% means no effect; nearly all actives have a fitted effect of over 55% in size
#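 Image-based DNA-content assay: after two days of treatment, nuclei were labelled with the DNA dye Hoechst and imaged, and hits were compounds raising the count of nuclei showing high fluorescence intensity.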
# PINK1 modulator: PINK1 expression modulation. 410,000 compounds, 0.2% hits. PINK1 immunofluorescence, high-content cytometry, 24 h. AID 624263. Potency, µM (series often up to 76.6 µM), for the others: at the top dose activation (PINK1 increase), actives largely listed as activators; active means well fitted activation curve with a large enough effect; inconclusive means small, poorly fitted or top-dose-only effect; cell line not stated here; further: % of control where 0% means no effect; nearly all actives have a fitted effect of over 65% in size
#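 Stable cell line treated 24 h with compounds at 5 concentrations (CCCP controls), then fixed and immunostained for PINK1 plus nuclear and cell stains; PINK1 immunofluorescence quantified by laser-scanning microplate cytometry.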
# KB-V1 MDR tox: KB-V1 MDR subline cytotoxicity | Potency, µM (titrated, usually from 46.1 µM), most hits filed as cytotoxic | KB-V1 MDR cells viability, CellTiter-Glo, 72 h | 400,000 compounds, 3.4% hits | AID 1347076; further: on the % scale 0 is the no-effect control and ±100 the full control effect; nearly all actives have a fitted effect of over 60% in size
#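 Cells of the MDR subline KB-V1 are plated, dosed with compound at multiple concentrations, and incubated 72 h at 37 degrees C; CellTiter-Glo is then added and luminescence read after 10 min.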
# MCF10A rereplic: DNA re-replication induction in MCF 10a cells; MCF 10A DNA re-replication, Hoechst nuclear intensity, 48 h; Potency, µM (doses to about 46.1 µM), for the others: at the highest dose activity, positive = re-replication, usual class: activators; 350,000 compounds, 2.9% hits; further: % of control where 0% means no effect; nearly all actives have a fitted effect of over 50% in size
# Active calls of the source: *; i = inactive; ? = inconclusive; · = no result shown; ! = not active in a repeat; [ ] = remark or other dose. Unless noted, the call rests on the fitted dose curve; in most records, active means well fitted curve in the direction sought with a large enough effect; inconclusive means small, poorly fitted or top-dose-only effect, or another doubt; inactive means no such curve, though single readings can be large; an effect the other way counts as inactive or inconclusive. Potency means the concentration at half of the fitted maximal effect.
SMILES,KB-3-1 cytotox,SW480 rereplic,PINK1 modulator,KB-V1 MDR tox,MCF10A rereplic
Cc1ccnc(N2CCCC(C(=O)Nc3ccc(C)c(C)c3)C2)n1 (configuration not stated),i,-7.0%,3.6%,i,16.4µM*
COc1ccc(CN2C(=O)c3ccccc3C(/C=N\OCc3ccc(F)cc3)C2=O)cc1 (configuration not stated),?,-1.4%,?,16.4µM*,7.1%
CCc1cccc2c(C(=O)CCl)c[nH]c12,i,?,-2.0%,i,23.1µM*
CCN1CCc2c(sc(NC(=O)c3ccc(S(=O)(=O)N(C)c4ccccc4)cc3)c2C(=O)NC)C1,i,?,1.0%,i,16.4µM*
Cc1cccc(CN2CCc3c(OCC(=O)N4CCCc5ccccc54)cccc3C2=O)c1,16.4µM*,18.7%,2.7%,?,?
COc1ccccc1COCC(O)CN1CCN(S(=O)(=O)c2cccc(F)c2)CC1 (configuration not stated),i,28.6%,1.1%,i,6.4%
CC(=O)O[C@](C)(CCC=C(C)C)C1CC=C(C)CC1 (some centres not stated),·,·,-1.4%,·,·
COC(=O)c1c(C)oc2ccc(N(C(=O)c3ccncc3)S(=O)(=O)c3ccc(Br)cc3)cc12,i,·,4.1%,i,·
COc1cc(C2c3cc4c(cc3C3OC(=O)C2C3CO)OCO4)cc(OC)c1OC (configuration not stated),?,·,11.9%,0.206µM*,·
Oc1ccc(/C=N/N=C(c2ccccc2)c2ccccc2)c(O)c1O,?,-2.1%,-0.7%,i,20.6µM*
Cc1ccc(-c2c(C)n3c4c(=O)n(C)c(=O)n(C)c4nc3n2-c2cccc(O)c2)cc1,?,·,0.4%,18.4µM*,·
CCCCn1c(SCC(=O)N2c3ccccc3Sc3ccccc32)nc2c1c(=O)n(C)c(=O)n2C,16.4µM*,?,-1.6%,14.6µM*,20.3%
CCOC(=O)Cc1c(C)nc2c(-c3ccccc3)cnn2c1C,i,?,1.5%,i,1.3µM*
CC(=O)c1c(C)oc2c1cc(NS(=O)(=O)c1ccc(Cl)c(C)c1)c1ccccc12,i,·,7.6%,i,·
COc1ccc(OC)c(-c2nc3c(C)n[nH]c(=O)c3[nH]2)c1,i,8.0%,0.2%,18.4µM*,23.7%
CSc1ccc(CNC(=O)Cn2nc(N3CCN(c4ccccc4)CC3)ccc2=O)cc1,i,·,0.6%,i,·
O=C(NCCN1CCC(n2c(=O)[nH]c3ccccc32)CC1)c1cccnc1Cl,?,·,-1.1%,?,·
Cc1[nH]c2ccccc2c1C(=O)C(=O)N1CCN(c2cccc(Cl)c2)CC1,?,?,0.5%,i,20.6µM*
CCc1ccc(NC(=O)CSc2nc3n[nH]c(C)c3c(=N)n2-c2ccccc2C)cc1,i,·,-0.9%,i,·
CCOc1cccc(CN2CCC(n3nccc3NC(=O)C3CCCC3)CC2)c1,i,0.9%,0.8%,16.4µM*,3.0%
O=C(NN1CCCCC1)NN1CCCCC1,i,·,3.9%,i,·
CN(C)CCNc1ccc(CO)c2oc3ccc(O)cc3c(=O)c12,16.4µM*,?,-6.4%,i,26.6%
CCCCC(CC)Cn1c(N)c(C#N)c2nc3ccccc3nc21 (configuration not stated),i,9.2µM*,·,i,4.1%
CCC(C)(C)C1CCc2c(sc(N)c2C(N)=O)C1 (configuration not stated),i,0.6%,0.5%,i,?
CC(NC(=O)C(Cc1ccccc1)N1C(=O)C2C3CCC(C3)C2C1=O)c1ccccc1 (configuration not stated),i,1.1%,-3.5%,7.31µM*,-2.0%
SMILES,KB-3-1 cytotox,SW480 rereplic,PINK1 modulator,KB-V1 MDR tox,MCF10A rereplic
N#Cc1c(NC(=O)CSc2nnc(-c3ccncc3)n2CC2CCCO2)sc2c1CCCC2 (configuration not stated),i,0.1%,-0.4%,i,-1.0%
COc1cccc(Cn2cnc(-c3ccccc3OC)c2-c2ccco2)c1,?,·,0.0%,?,·
C#CCN(C[C@H]1[C@H](OC(=O)NC2CC2)[C@H](OC(=O)NC2CC2)C[C@@H](C(=O)OC)[C@H]1C(=O)OC)S(=O)(=O)c1ccc(C)cc1,i,·,0.0%,?,·
Cc1ccc(C(=O)N2CCN(c3ccc(NC(=O)c4ccc5c(c4)OCCO5)cc3)CC2)cc1,?,-0.1%,4.4%,?,17.3%
CCOC(=O)c1ccc(Nc2nc(N)c3cc(OC)c(OC)cc3n2)cc1,i,?,5.0%,i,20.6µM*
COc1cc(C2C3=C(COC3=O)Oc3cc4c(cc32)OCO4)cc(OC)c1OC (configuration not stated),0.581µM*,0.13µM*,10.8%,0.103µM*!,0.231µM*
C[C@H]1CN([C@@H](C)CO)C(=O)Cc2cc(NS(=O)(=O)c3cccs3)ccc2O[C@H]1CN(C)S(=O)(=O)c1cn(C)cn1,i,-3.5%,0.2%,i,-5.6%
COc1ccccc1NC(=S)N(Cc1ccco1)Cc1cc2ccc(C)c(C)c2[nH]c1=O,0.92µM*,?,?,1.84µM*,?
CCC(CC)C(C(=O)NCc1ccccc1)N(C)Cc1ccc(Cl)c(Cl)c1 (configuration not stated),i,·,·,?,·
CCOC(=O)N1CCN(c2ncc3c(n2)CC(c2ccc(Cl)cc2)CC3=O)CC1 (configuration not stated),i,·,18.2%,16.4µM*,·
NC(=Nc1nc(-c2ccccn2)cc2ccccc12)c1ccccn1,?,?,-0.5%,0.731µM*,?
Cc1ccc(C(=O)CNc2cc(C)ccc2C)cc1,i,-1.1%,3.4%,i,-9.5%
C=CCOc1nc2c(c(=O)n(C)c(=O)n2C)n1Cc1ccccc1Cl,?,-3.0%,8.4%[38.3 µM],7.31µM*,?
Cc1ccc(-c2cc(NC(=O)CCl)n(-c3ccccc3)n2)cc1,?,?,-2.0%,?,?
CC[C@@H]1OC(=O)[C@H](C)[C@H](O[C@@H]2C[C@](C)(OC)[C@H](O)[C@H](C)O2)[C@H](C)[C@H](O[C@@H]2O[C@@H](C)C[C@@H](N(C)C)[C@@H]2O)[C@](C)(O)C[C@H](C)C(=NOCOCCOC)[C@H](C)[C@H](O)[C@]1(C)O,·,0.9%[20.6 µM],·,·,-3.5%[20.6 µM]
O=C(NCCN1CCC(n2c(=O)[nH]c3ccccc32)CC1)c1ccc(F)c(F)c1,?,·,0.9%,i,·
COCCNC(=O)c1ccccc1NC(=O)CCSc1ccccc1,i,17.5%,1.2%,?,1.3µM*
CC(C)(C)c1cc(C(=O)N/N=C/c2cc3c(cc2Br)OCO3)n[nH]1,i,0.9%,5.8%,i,-12.7%
CN(C)S(=O)(=O)N(CC(=O)N1CCC(Cc2ccccc2)CC1)c1ccccc1,i,-11.8%,15.0%,i,-6.7%
